49 molecules from ChEMBL document CHEMBL4513216, “Probing the Open Global Health Chemical Diversity Library for Multistage-Active Starting Points for Next-Generation Antimalarials” (ACS Infect Dis, 2020) can be followed below.

Structures are written as SMILES. The whole screen tested about 69,000 compounds, of which about 8,600 (12%) showed an effect of 50% or more. The list comes from a sample in which strong results are over-represented; it also holds similar structures and randomly drawn compounds.

The assay has as its system Plasmodium berghei. The assay is described as follows: Screen against P. berghei liver stage (PbLuc), transformed with Luciferase, at 10uM. The format is functional, HepG2. To be noted: tested at 10 uM.
With `O=C(c1ccc(-n2cccc2)c(F)c1)N1CCCN2CCCC2C1` (centres undefined), the INHIBITION is reported as -33.9%.

Take `Fc1cccc(-c2nnn3c2COC(CNCc2cccs2)C3)c1` (centres undefined): the INHIBITION came to 1.9%.

Regarding `Cc1cc(C)n(CCCNC(=O)[C@@H](C)NC(=O)OC(C)(C)C)n1`, the INHIBITION is given as 15.8%.

Regarding `Cc1ccc(CN2CC[C@H]3OCC[C@@H](C(=O)NC4CC4)[C@@H]3C2)o1`, the INHIBITION was determined as 23.9%.

Regarding `CC(C(=O)N1CCCN(Cc2ccc(C#N)cc2)CC1)n1cccn1` (centres undefined), the INHIBITION was 19.583%.

`CCCc1cc(C(=O)N2CC(c3ccncc3)C2)ccn1`: the INHIBITION amounted to 8.64%.

With `CNC(=O)c1cc(NC(=O)NC2CC2)ccc1F`, the INHIBITION is -0.514%.

In the case of `CS(=O)(=O)N[C@@H]1CCO[C@]2(CCN(CC3CCOCC3)C2)C1`, the INHIBITION is -33.9%.

As to `CC(Nc1nc2c(cnn2C)c(=O)[nH]1)c1ccc2c(c1)CCCC2` (centres undefined), the INHIBITION amounted to 51%.

Consider `COC(=O)c1ccc(NS(=O)(=O)c2cnc(NC(C)=O)s2)cc1`, for which the INHIBITION worked out at 1.86%.

`COc1ccc(OC)c(C2CCN(C(=O)C3CCC(O)CC3)C2)c1` (centres undefined): the INHIBITION was 25.5%.

`Cc1nc(CN2CCC3(CCN(C(=O)c4ccoc4C)CC3)C2)cs1`: the INHIBITION is on record as 66.2%.

`Fc1cnc(N2CCC3(CCCN(c4nncs4)C3)C2)nc1` (centres undefined): the INHIBITION is 4.68%.

On to `Cc1ccc(CCC(=O)N2CCn3c(nnc3C(C)C)C2)cc1Cl`, for which the INHIBITION is 8.41%.

As to `CN(Cc1cc(C2CC2)on1)C(=O)C(c1cccnc1)N1CCCC1` (centres undefined), the INHIBITION is reported as 48.9%.

Take `COCCNC(=O)c1cc(-n2cccc2)ccc1Cl`: the INHIBITION was found to be 22.2%.

As for `CC1(C)CC1(C(=O)N1CC(c2cccnc2)C1)c1ccccc1F` (centres undefined), the INHIBITION is 28.7%.

Turning to `COc1ccc(C(C)N2CCC(NS(C)(=O)=O)CC2)cc1Cl` (centres undefined), the INHIBITION was determined as 57.3%.

Turning to `Cc1ccnc(C2CCN(C(=O)CCn3ncc4ccccc43)C2)n1` (centres undefined), the INHIBITION amounted to 5.11%.

Take `Cc1[nH]ccc1C(=O)N1CCCC(c2ccc(C(=O)O)cc2)C1` (centres undefined): the INHIBITION is on record as 2.7%.

For `CCc1ccc(NC(=O)CCN2CC(n3nc(C)cc3C)C2)cc1`, the INHIBITION worked out at 52.6%.

Take `Cn1c(SCC(O)COCc2ccc(Cl)cc2)nnc1C1CC1` (centres undefined): the INHIBITION amounted to -18.6%.

As to `Cc1ccc(S(=O)(=O)N2CCCC(c3n[nH]cc3C(=O)N(C)C)C2)cc1` (centres undefined), the INHIBITION was determined as 11.8%.

As to `O=C1COC2(CCN(Cc3ccco3)CC2)CN1`, the INHIBITION is 27.6%.

For the molecule `CN1CCC2(CCCN(S(=O)(=O)c3ccc(-c4cnco4)s3)C2)C1` (centres undefined), the INHIBITION is 37.3%.

As to `CN(Cc1ccc2c(c1)OCO2)C(=O)Cn1cccnc1=O`, the INHIBITION is recorded as 44.1%.

For the molecule `Cc1cc(NC(=O)CN2CCOC(CN(C)C)C2)n(C)n1` (centres undefined), the INHIBITION turned out to be 4.35%.

Take `CCS(=O)(=O)N1CCC(NC(=O)c2cc3ccccc3cc2O)CC1`: the INHIBITION is reported as 80.55%.

As to `COc1ccc(OCCc2cc(C3CCN(CC(C)C)C3)n[nH]2)cc1` (centres undefined), the INHIBITION amounted to 15.15%.

`Cc1cnn(C2CCCN(C(=O)CCc3nccs3)C2)c1` (centres undefined): the INHIBITION came out at 63.9%.

For the molecule `C1CCC(CNC2CCSCC2)(N2CCOCC2)CC1`, the INHIBITION amounted to 51.1%.

As to `CC(C)c1nn(C)c(Cl)c1CNCc1cccnc1N(C)C`, the INHIBITION is listed as 57.5%.

`CCN1CC2(CC1=O)CN(Cc1cnn(C)c1)CCN(C(=O)C(C)C)C2` (centres undefined): the INHIBITION is reported as 9.54%.

Turning to `CCc1cc(NCc2cc(CC(C)C)on2)n2nccc2n1`, the INHIBITION turned out to be 26.8%.

Take `COCc1cncc2c1CCN(Cc1ccccn1)C2`: the INHIBITION is on record as -13.2%.

On to `O=C(COCc1ccccc1Cl)N1CCN(c2ncccn2)CC1`, for which the INHIBITION worked out at -133%.

Turning to `CCNc1nc(-c2cccnc2)c(-c2ccnc(NS(C)(=O)=O)n2)s1`, the INHIBITION came out at 47.1%.

As to `CCOC(=O)N1CCC(NC(=O)c2cccc(C3CCCNC3)c2)CC1` (centres undefined), the INHIBITION is on record as 9.72%.

Take `CCOC1CCC2(CCN(C(=O)c3c[nH]cn3)CC2)c2ccccc21` (centres undefined): the INHIBITION came to 51.4%.

Consider `CN(C)C(=O)NCc1cc2n(n1)CCCN(CC1[C@H]3CNC[C@@H]13)C2` (some centres undefined), for which the INHIBITION was found to be -14.6%.

With `O=C(NCc1cccnc1)C1CN(c2cnc3ccccc3n2)CCN1` (centres undefined), the INHIBITION was 37.8%.

`CN(CC(=O)N1CCC(COc2ccccc2)CC1)c1cnccn1`: the INHIBITION is given as -16.295%.

With `CCN(CC)S(=O)(=O)NCCc1cc(C)ccc1OC`, the INHIBITION is recorded as -12.9%.

For `CNCC(=O)N1CCCC1c1n[nH]cc1-c1ccccc1F` (centres undefined), the INHIBITION is recorded as -16%.

Consider `NC(=O)CN1CCC(C(=O)NCCc2nc(-c3ccccc3)cs2)CC1`, for which the INHIBITION worked out at -53.6%.

As for `COCCN1C(=O)[C@@H]2CC[C@H]1CN(C(=O)COc1ccc(F)c(Cl)c1)C2`, the INHIBITION was determined as -102%.

Take `CC(C)(C)CC(=O)NCC(=O)Nc1ccn(Cc2ccccc2)n1`: the INHIBITION was 21.6%.

With `Cc1cnn(CC(C)NCc2nc(-c3ccsc3)oc2C)c1` (centres undefined), the INHIBITION is listed as -7.31%.

In the case of `CCN(CC)c1ccc2ccc(C(=O)O)cn12`, the INHIBITION was 39.3%.
